# High-throughput results (PubChem BioAssay)
# This is a sample that favours compounds with a hit; in the whole collection about 3.5% have one here.
# FBW7 activator: activators of human E3 ligase FBW7; Q969H0; AID 1259310; 0.13% of 650,000 active; normalized activity (activation), % at 26.1 µM; AlphaScreen FBW7–phospho-cyclin E peptide binding, activator screen; in the data active = normalized activity above about 1.9%;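 note: purified mutant Fbw7 with reduced substrate affinity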
# TEAD-YAP inh: TEAD-YAP interaction inhibition | HEK-TIYL cells, TEAD-Gal4/YAP UAS-luciferase luminescence | inhibition, % at 9.12 µM | AID 1259422 | 1.4% of 640,000 active; in the data active = inhibition above about 32%
# MITF primary: blocks human microphthalmia-associated transcription factor. AID 1259374. inhibition, % at 2.6 µM. 0.91% of 650,000 active. AlphaScreen MITF homodimerization, bead proximity signal; in the data active = inhibition above about 50%
# Target sequence (O75030 whole entry, looked up): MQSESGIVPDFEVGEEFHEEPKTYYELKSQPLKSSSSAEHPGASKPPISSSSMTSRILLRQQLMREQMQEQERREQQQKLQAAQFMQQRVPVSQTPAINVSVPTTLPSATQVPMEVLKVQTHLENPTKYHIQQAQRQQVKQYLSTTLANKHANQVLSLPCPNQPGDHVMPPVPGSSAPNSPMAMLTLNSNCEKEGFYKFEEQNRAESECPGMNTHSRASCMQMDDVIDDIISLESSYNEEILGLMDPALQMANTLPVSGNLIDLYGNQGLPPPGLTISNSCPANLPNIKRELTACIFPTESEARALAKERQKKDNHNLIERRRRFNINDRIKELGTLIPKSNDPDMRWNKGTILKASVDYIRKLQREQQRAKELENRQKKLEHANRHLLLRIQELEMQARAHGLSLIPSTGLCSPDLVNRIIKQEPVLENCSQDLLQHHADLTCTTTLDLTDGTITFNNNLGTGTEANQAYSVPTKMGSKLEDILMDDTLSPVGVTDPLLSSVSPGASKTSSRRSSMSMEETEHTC
# GPR151 ag: activates the human receptor GPR151. Q8TDV0. PathHunter beta-arrestin GPR151 cells, luminescence. activation, % at 11.2 µM. 1% of 650,000 active. AID 1508602; in the data active = activation above about 4.9%
# Numbers stand for hits; . = inactive; / = no result given; ! = not confirmed by another sample.
SMILES,FBW7 activator,TEAD-YAP inh,MITF primary,GPR151 ag
Cn1ccnc1C1(O)CCN(CC(=O)Nc2ccccc2F)CC1,.,.,.,.
CS(=O)(=O)Nc1ccc(-c2cnc3cccc(Nc4cc(-c5ccccc5)ccn4)c3c2)cc1,2.4,.,.,.
Cc1cc(=O)[nH]c(N/N=C/c2cc(C)c(/C=N/Nc3nc(C)cc(=O)[nH]3)cc2C)n1,.,.,.,.
NS(=O)(=O)c1cccc2c1c([N+](=O)[O-])cc1[nH]c(=O)c(=O)[nH]c12,.,.,69!,.
COc1ccccc1N/C=C(/C#N)c1nc(-c2ccc([N+](=O)[O-])cc2)cs1,.,.,.,.
CCCNC(=O)c1ccc(N2CC3CC(C2)c2cccc(=O)n2C3)c(NC(=S)Nc2ccc(Cl)cc2Cl)c1 (configuration not stated),.,.,.,.
CN(C)c1ccc(Nc2nc(-c3cccs3)cs2)cc1,.,70,.,.
CCOc1ccc(CN2CCC(C(=O)N3CCN(CC)CC3)CC2)cc1,.,.,.,.
Cc1cc(-c2ccc(N=Nc3ccc4c(S(=O)(=O)O)cc(S(=O)(=O)O)c(N)c4c3O)c(C)c2)ccc1N=Nc1ccc2c(S(=O)(=O)O)cc(S(=O)(=O)O)c(N)c2c1O,.,/,78,.
Cn1c(C(=O)OC(C(=O)NCC2CCCO2)c2ccccc2)cc2occc21 (configuration not stated),.,.,.,.
O=C(c1ccccc1F)N1CCN(C2=NN=C(c3ccccc3)CS2)CC1,.,.,.,.
Cc1ccc(NC2=NCC(=O)N2C2CCCC2)cc1,.,56,.,.
Cc1ccc(S(=O)(=O)N2C(=O)CCC2c2nc(-c3ccccn3)no2)cc1 (configuration not stated),.,39,.,.
COc1cc(/C=C2/C(=O)ON=C2c2ccccc2)ccc1O,.,.,69.4,.
CC1CC(C)CN(c2nc(N)ncc2[N+](=O)[O-])C1 (configuration not stated),.,49.4,.,.
CN1CCN(C(=O)C23CCC(C2)C(C)(C)C3=O)CC1 (configuration not stated),.,.,.,.
COc1ccccc1/C=C/C=C1\N=C(c2ccc(Br)cc2)OC1=O,.,.,.,.
Cc1nn(-c2nc3ccccc3[nH]2)c(=O)c2ccccc12,.,97.4,.,.
C(=N\Nc1ccc2ccccc2n1)/c1cccnc1,.,75.1,.,.
COc1cccc(C(=O)Nc2nc3ccc(-c4cn[nH]c4)cc3s2)c1,.,.,.,.
CCCNC(=O)C1CCC(CNS(=O)(=O)c2ccc(OC)cc2)CC1 (configuration not stated),.,.,.,.
Cc1cc2[nH]c(=S)n(Cc3ccccc3Cl)c2cc1C,.,50,.,.
COc1ccc2sc3ccccc3c(=O)c2c1,.,.,.,.
CCCN1CCc2nc(NC(=O)c3sc4ccccc4c3Cl)sc2C1,.,33.7,.,.
O=C1CCCN1CCCNc1ccnc(N2CCOCC2)n1,.,.,.,.
SMILES,FBW7 activator,TEAD-YAP inh,MITF primary,GPR151 ag
COc1ccc(S(=O)(=O)NCC2CCCN(Cc3ccncc3)C2)cc1 (configuration not stated),.,.,.,.
NC(=O)c1c(NC(=O)/C=C/c2ccccc2)sc2c1CCC2,.,.,.,.
CC(C)CCNC(=O)CN(C(=O)c1snc(C(N)=O)c1N)c1ccc(F)cc1,.,.,.,.
CC(=O)c1ccc(NC(=O)NNC(=O)c2ccccn2)cc1,.,.,.,.
Cc1ccsc1/C=N/Nc1cccc(C(=O)O)c1,.,48,.,.
CCOc1ccccc1CNC(=O)Cn1ncn2cccc2c1=O,.,.,.,.
CCCCNc1ncnc2ccc(Br)cc12,.,44.9,.,.
Cc1nn(C)c(C)c1-c1nc(NCCc2ccc(O)cc2)c2ncn(-c3ccsc3)c2n1,.,56,.,.
O=C(N/N=C/c1ccc2c3c(cccc13)CC2)C1COc2ccccc2O1 (configuration not stated),.,48.9,.,.
CN(C)c1ccc(C(O)Cc2nc3ccccc3n2C)cc1 (configuration not stated),.,95,.,.
COC(=O)c1c(C(=O)c2ccc(F)cc2)[nH]c2ccccc12,.,50,.,.
COc1ccc(NC(=O)c2cc3ccc(O)cc3oc2=Nc2ccc(C(=O)O)cc2)cc1,.,36,.,.
Cc1cc(C(=O)CN2CCN(C)CC2)c(C)n1-c1ccc(Br)cc1,.,.,88,.
CC12CCC(C(=O)Nc3cccc([N+](=O)[O-])c3)(OC1=O)C2(C)C (configuration not stated),.,.,.,.
Cc1cccc(NC(=O)c2c(Cl)nc(Cl)c(Cl)c2Cl)c1C,.,35.8,.,.
CC(=O)Nc1nc(-c2ccc(Cl)cc2Cl)cs1,.,50,.,.
OCCC1CN(Cc2cccc(-n3cccn3)c2)CCN1CC1CCCCC1 (configuration not stated),.,.,.,.
CC(=O)c1ccc(NC(=O)/C(=C/c2ccc(Br)cc2)NC(=O)c2ccccc2F)cc1,.,.,.,.
O=C(NCC(O)C(=O)N1CCOCC1)c1cc(Nc2ccc3[nH]ncc3c2)ccn1 (configuration not stated),.,.,.,.
COc1ccc(S(=O)(=O)Nc2cc(S(N)(=O)=O)ccc2C)cc1,.,.,.,.
CCn1c(=O)n(-c2ccccc2)c(=O)c2c1c1cc(OC)ccc1n2C,.,.,.,.
COc1cc(C2C=C(c3ccc4c(c3)OCO4)Nc3ncnn32)cc(OC)c1OC (configuration not stated),.,64,.,.
CC1=NN(c2ccccc2)C(=O)C1C(=O)c1ccccc1 (configuration not stated),.,.,.,.
c1cn2c(-c3ccc4[nH]ccc4c3)cnc2c(Nc2ccc3[nH]ccc3c2)n1,.,.,.,.
Nc1nc2ccccc2n1C(=O)c1ccc(Cl)cc1,.,70.7,.,.
SMILES,FBW7 activator,TEAD-YAP inh,MITF primary,GPR151 ag
O=C(Nc1ccc(Oc2ccccc2)cc1)c1ccc(F)c(S(=O)(=O)N2CCOCC2)c1,.,63,.,.
COc1cc(C(=O)Nc2cc(C(=O)Nc3ccccc3SC)ccc2N2CC3CC(C2)c2cccc(=O)n2C3)cc(OC)c1OC (configuration not stated),.,.,.,.
Cc1cccn2c(=O)c3cc(C(=O)NC4CCCCC4)c(=N)n(CCCn4ccnc4)c3nc12,2.1,.,.,.
O=C(c1cccc(F)c1)N1CCC(Cn2cnc3ccccc32)CC1,.,.,.,.
CCCn1c(N2CCN(CC(=O)Nc3ccc(C(C)=O)cc3)CC2)nc2ccccc21,.,.,.,.
CS(=O)(=O)c1cccc(S(=O)(=O)N2CCN(Cc3ccccc3)CC2)c1,.,.,.,.
COc1ccc2c(c1)C1NC(=S)N(c3cccc(C)c3)C(C)(O2)C1C(=O)N(C)C (configuration not stated),.,.,.,.
O=C1NC(=O)N(Cc2ccco2)C(=O)/C1=C\c1ccc(-c2ccc(C(=O)O)cc2)o1,.,.,51.8,.
CCCC(=O)NC(c1ccc(C)cc1)c1ccc2cccnc2c1O (configuration not stated),.,69,.,.
Clc1ccccc1-c1nc(N2CCOCC2)c2ccccc2n1,2.6,.,.,.
COc1ccc(NC(=O)CCN2C(=O)c3ccccc3S2(=O)=O)cc1,.,.,.,.
CCOc1ccccc1-c1cc(C(=O)N/N=C/c2cccc(OCC)c2O)[nH]n1,.,69,.,.
COc1cc(C2C3=C(Nc4ncnn42)c2ccccc2CC3)cc(OC)c1OC (configuration not stated),.,68,.,.
COc1ccc(C(=O)Nn2c(SCc3ccc([N+](=O)[O-])cc3)nc3ccccc3c2=O)cc1,.,48.9,.,.
